HSP90 refold inh = HSP90 refolding inhibition in rabbit reticulocyte lysate; luciferase refolding luminescence, 3 h; inhibition, % at 5.6 µM; 290,000 compounds, 0.91% hits; AID 1789;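 active = inhibition above the screen-wide mean plus 3 SD, computed separately per campaign, cut at about 16% in these data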;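 also: 0% = DMSO wells and 100% = 60 µM geldanamycin wells; inhibitors lower the luminescence because luciferase stays unfolded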
TROY signal inh = inhibitors of TROY-dependent NF-kB signaling. Q293 LMP1-TROYcd NF-kB luciferase reporter, 4 h. inhibition, % at 10 µM. 360,000 compounds, 0.98% hits;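 active = compounds whose plate-normalised and pattern-corrected inhibition of the luciferase reporter signal at the single screening dose is 50% or more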
TWEAK-Fn14 inh = blocks TWEAK-Fn14 interaction in a reporter cell assay; AID 1159606; 360,000 compounds, 2% hits; TWEAK-stimulated Fn14 reporter cells, luciferase luminescence, 8 h; inhibition, % at 10 µM; in the data active = inhibition above about 50%
LGR2 antag = inhibitors of bursicon-induced Drosophila LGR2 receptor cAMP signaling; HEK293 LGR2, CRE-luciferase, bursicon-stimulated, 4 h; inhibition, % at 9.99 µM; 380,000 compounds, 0.35% hits;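 active = drop in luminescence signal, shown as inhibition above about 50% in the replicate tests, limit read from the data, passing the limit was not always enough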;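 also: agonist challenge used bursicon conditioned medium at about half maximal strength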
Starred values were filed as active, the others as inactive; . = not tested or not shown. Rows were chosen to be rich in hits. Some 2.2% of all compounds tested hit in one or more screens of this group.

SMILES	HSP90 refold inh	TROY signal inh	TWEAK-Fn14 inh	LGR2 antag
CCc1ccc(CNC(=O)c2cc3c(C)nc4ccccc4c3o2)cc1	1.0	45.4	58.3*	15.1
COc1ccccc1NC(=O)N1C[C@H]2[C@@H](c3ccccc31)[C@H](CO)N2C(=O)c1ccccc1	.	.	.	-12.7
COc1cc(OC)nc(Nc2nc(C(N)Cc3ccc(C(F)(F)F)cc3)cs2)n1 (stereo not drawn)	.	-4.7	-28.1	31.3*
CC1(c2ccccc2)CC(C)(C)N2C(=O)/C(=C3\SC(=S)NC3=O)c3cccc1c32 (stereo not drawn)	0.9	61.2*	69.8*	9.8
CCOC(=O)NC(=O)/C(C#N)=N\Nc1cccc(Cl)c1	-3.2	55.7*	-0.8	1.6
ON=C1c2ccccc2-c2cc(Br)ccc21	.	44.1	71.4*	.
COc1cc(OC)cc(C2=Cc3ccccc3C(CC(C)=O)N2c2ccc(C#CC3(O)CCCCC3)cc2)c1 (stereo not drawn)	.	36.4	51.5*	-22.5
C[C@@H]1CN([C@H](C)CO)C(=O)c2c(c3ccccc3n2C)-c2ccccc2CO[C@@H]1CN(C)S(=O)(=O)c1ccc(Cl)cc1	.	.	.	11.9
O=c1cc(-c2ccc(O)c(O)c2)oc2ccc3ccccc3c12	.	78.1*	92.0*	-28.6
Cc1ccc2[nH]c3c(NCc4ccco4)ncnc3c2c1	-2.2	-21.3	44.3	.
COc1ccc2cc(C(N)=O)c(=Nc3ccccc3)oc2c1	0.4	13.9	72.3*	-63.0
Cc1ccc(S(=O)(=O)c2c(N)n(CCC(C)C)c3nc4ccccc4nc23)cc1	3.4	73.3*	44.3	.
CCOc1ccc2nc(SCc3ccc(CC(=O)O)cc3)c(C#N)cc2c1	8.7	76.3*	36.6	12.3
O=C(NC1CCCC1)c1cc(COc2ccc3ncccc3c2)on1	-0.8	29.2	24.6	.
Cc1noc(C)c1NC(=O)N(C)C[C@@H]1Oc2ccc(NC(=O)Nc3cccc4ccccc34)cc2CC(=O)N([C@H](C)CO)C[C@@H]1C	.	.	.	13.7
COc1cccc(N=Nc2ccc(O)c3ncccc23)c1	7.1	-28.3	52.4*	-45.8
O=C(Nc1cccc(S(=O)(=O)N2CCCCC2)c1)c1ccccc1NS(=O)(=O)c1ccc(F)cc1	-3.9	54.1*	58.0*	21.9
N/C(=C\C(=O)c1cc(Cl)ccc1O)C(Cl)(Cl)Cl	6.1	7.5	67.3*	-1.9
CC(c1ccccc1)C1C(C#N)=C(N)SC(N)=C1C#N (stereo not drawn)	0.1	-9.2	0.3	.
CC(C)Nc1ncnc2ccc(Br)cc12	3.5	33.8	78.1*	25.1
COc1ccc(C[C@H]2CN3C(=NC[C@@H]3Cc3ccccc3)N2CCNC(=O)CCC2CCCCC2)cc1	10.3	-7.7	-19.2	82.0*
C/C(=N\Nc1ccc2nncn2n1)c1ccccn1	1.6	-10.0	-18.6	-1.4
CCOC(=O)Cc1csc(NC(=O)c2ccc(Br)s2)n1	16.4*	.	.	.
CCC(C)(C)c1ccc(OCCCC[n+]2ccc(C)cc2)c(C(C)(C)CC)c1	6.9	.	.	33.9
CN(Cc1cn(C)nc1-c1ccc(Oc2ccccc2)cc1)Cc1cnc2ccccn12	-0.1	44.1	77.1*	3.9
SMILES	HSP90 refold inh	TROY signal inh	TWEAK-Fn14 inh	LGR2 antag
Cn1c(CC(=O)Nc2ccccc2Cl)nnc1SCC(=O)NC1=NCCS1	-0.9	2.1	-0.9	35.6
COc1ccccc1C(=O)Nc1ccc2c(c1)OC[C@@H](C)N(C)C[C@@H](C)[C@@H](OC)CN(C)C2=O	.	.	.	1.5
C[C@@H]1CN([C@H](C)CO)C(=O)c2cc(/C=C/c3ccccc3)cnc2O[C@@H]1CN(C)C(=O)CN1CCOCC1	.	.	.	4.8
NCCCN1CCOCC1	1.1	4.2	4.9	.
CC1CCN(c2ccc(-c3cccc(NC(=O)c4ccco4)c3)nn2)CC1	.	22.2	53.4*	-26.0
O=c1oc2ccccc2c2oc3cc(O)c(O)cc3c12	-5.9	-22.8	-32.7	-23.4
COc1ccc2c3c([nH]c2c1)[C@@H](CO)N(Cc1ccccc1)CC31CN(C(=O)NC(C)C)C1	.	.	.	-1.5
COc1ccc(CCNC(=O)c2cc3c(=O)n4cccc(C)c4nc3n(Cc3ccco3)c2=N)cc1OC	1.5	10.3	86.5*	-13.2
C[C@H](CO)N1C[C@H](C)[C@@H](CN(C)C(=O)c2ccccc2)OCCCC[C@H](C)Oc2ccc(NS(=O)(=O)c3ccc(Cl)cc3)cc2C1=O	.	.	.	-19.3
CC(=NNc1ccc2ccccc2n1)c1ccccc1O	.	73.8*	99.6*	94.8*
O=C(NCC1CC1)[C@@H]1[C@@H](CO)[C@@H]2Cn3c(cccc3=O)[C@H]1N2C(=O)c1ccccc1	.	.	.	-6.0
O=C(Nc1ccc(CN2CCOCC2)cc1)c1cc2ccccc2o1	2.0	10.4	1.5	.
CC(=O)Nc1ccc(NC(=O)COc2ccc(Cl)cc2Cl)cc1	1.4	-25.7	-4.0	4.1
COc1ccccc1N(C)S(=O)(=O)c1ccc(C(=O)NCCc2ccc(F)cc2)cc1	-1.5	5.9	53.3*	-15.3
O=C(CN(c1cccc(Br)c1)S(=O)(=O)c1ccccc1)N/N=C/c1cc([N+](=O)[O-])ccc1O	.	52.1*	-14.5	45.5
C[C@H]1CCCCO[C@H](CN(C)C(=O)CCC(F)(F)F)[C@@H](C)CN([C@@H](C)CO)C(=O)c2cc(NC(=O)CCCN(C)C)ccc2O1	.	.	.	-9.6
CCc1nnc(NC(=O)C2CCN(C(=O)c3ccco3)CC2)s1	0.2	-4.4	8.3	-6.5
CC=Cc1ccc2n(c1=O)C[C@H]1[C@H](CO)[C@@H](C(=O)NCC3CC3)N(C(=O)C3CCOCC3)[C@@H]21 (mixture of isomers)	.	.	.	14.1
CN(C)c1ccc(N=Cc2ccco2)cc1	-1.7	32.0	50.5*	.
CCn1c2c(c(=N)c3c1CCC3)CCCC2	-1.4	-36.0	16.3	2.2
CCC(=O)N1CC(=O)N2[C@H](CO)[C@@H](c3ccc(-c4ccccc4C)cc3)[C@H]2C1	.	.	.	-11.9
Cc1ccc(-c2nnc(SCC(=O)Nc3ccc4c(c3)oc3ccccc34)n2C)c(Cl)c1	-7.5	22.1	67.5*	.
O=C(Nc1ccccc1O)c1ccc([N+](=O)[O-])cc1	-0.1	-27.7	110.1*	-13.9
Cc1ccccc1N(Cc1cc(=O)[nH]c2ccccc12)C(=O)CCl	0.0	-4.6	69.7*	36.6

Assay outcomes as filed in PubChem.
